Results: PubChem BioAssay AID1159580 (chemical genetic matrix, 2015)
Screen size: about 5,500 compounds; about 2,000 (36%) were called active. About 18% were inconclusive and are not listed. No stated cut-off is given here; in the data, active means normalized growth mostly below about 0.91 (no sharp cut-off); inconclusive means no clear call, values can overlap the other calls; inactive means mostly above about 0.92. This is one part of the list.

Test: chemical genetic growth profiling, strain panel (AID 1159580);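 further: tested at 20 µM; growth read once vehicle control cultures reached saturation at 30 °C; 1 = growth at the plate median or of vehicle wells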
Settings: S. cerevisiae deletion strains, growth OD

Measured: normalized growth

c1ccc(N=Nc2ccc(Nc3ccccc3)cc2)cc1
inactive: locus YDL101C, strain DUN1, stronger effect = lower value 0.977 | locus YDR150W, strain NUM1, stronger effect = lower value 0.906 | locus YGR229C, strain SMI1, stronger effect = lower value 0.984 | locus YLR058C, strain SHM2 (second series), stronger effect = lower value 0.964 | locus YNL322C, strain KRE1, stronger effect = lower value 1 | locus YPR135W, strain CTF4, stronger effect = lower value 0.748
active: locus YAL013W, strain DEP1, stronger effect = lower value 0.916 | locus YBR229C, strain ROT2, stronger effect = lower value 0.823 | locus YCL061C, strain MRC1, stronger effect = lower value 0.89 | locus YDL134C, strain PPH21, stronger effect = lower value 0.825 | locus YEL061C, strain CIN8, stronger effect = lower value 0.74 | locus YGR078C, strain PAC10, stronger effect = lower value 0.897 | locus YHR030C, strain SLT2, stronger effect = lower value 0.57 | locus YHR087W, strain rtc3, stronger effect = lower value 0.751 | locus YJR043C, strain POL32, stronger effect = lower value 0.91 | locus YJR075W, strain HOC1, stronger effect = lower value 0.754 | locus YLR039C, strain RIC1, stronger effect = lower value 0.425 | locus YLR085C, strain ARP6, stronger effect = lower value 0.389 | locus YLR262C, strain YPT6, stronger effect = lower value 0.37 | locus YML094W, strain GIM5, stronger effect = lower value 0.812 | locus YMR219W, strain ESC1, stronger effect = lower value 0.92 | locus YMR263W, strain SAP30, stronger effect = lower value 0.9 | locus YMR307W, strain GAS1, stronger effect = lower value 0.405 | locus YNL128W, strain TEP1, stronger effect = lower value 0.913 | locus YNL153C, strain GIM3, stronger effect = lower value 0.914 | locus YNL298W, strain CLA4 (second series), stronger effect = lower value 0.79 | locus YNR030W, strain Alg12, stronger effect = lower value 0.737 | locus YPL055C, strain LGE1, stronger effect = lower value 0.626 | locus YPL241C, strain CIN2, stronger effect = lower value 0.75
